# Data reported in the supplement of paper PMC3545927.
# Some of the results follow. How many sequences the whole screen found active is unknown.
# B1: HC512 (peptide)
# chain: CAYGVGSSIAAGNASASA
# B2: HC1394 (peptide)
# chain: CAQRQKKVTFAGNASASA
# B3: HC637 (peptide)
# chain: CALTPLRDWAAGNASASA
# B4: HC1216 (peptide)
# chain: CAKCPCQVPSAGNASASA
# B5: HC1493 (peptide)
# chain: CALDPQARVAAGNASASA
# B6: FS-445 (peptide)
# chain: CAKCPRQRRAAGNASASA
# B7: FS-1252 (peptide)
# chain: CAQRQRAKRNAGNASASA
# B8: FS-943 (peptide)
# chain: CALRLRGPRAAGNASASA
# B9: FS-360 (peptide)
# chain: CALRPRQRRAAGNASASA
# B10: HC195 (peptide)
# chain: CARRPEGRTWAGNASASA
# B11: FS-543 (peptide)
# chain: CAISPRQRRAAGNASASA
# B12: HC1045 (peptide)
# chain: CAISGIQYLAAGNASASA
# B13: FS-614 (peptide)
# chain: CALRPRFRREAGNASASA
# B14: FS-272 (peptide)
# chain: CALRWRQRRAAGNASASA
# B15: HC1520 (peptide)
# chain: CAARAACRAAAGNASASA
# B16: FS-138 (peptide)
# chain: CAPRARCRRAAGNASASA
# B17: FS-449 (peptide)
# chain: CAKIPRFRRIAGNASASA
# B18: HC1431 (peptide)
# chain: CASVWKDLLEAGNASASA
# B19: HC1135 (peptide)
# chain: CASSLTVTQLAGNASASA
# B20: HC1244 (peptide)
# chain: CADVAVLTSMAGNASASA
# B21: HC2490 (peptide)
# chain: CASVPCSAHLAGNASASA
# B22: HC1262 (peptide)
# chain: CAASQLSAPSAGNASASA
# B23: HC78 (peptide)
# chain: CATTPCNGSWAGNASASA
# B24: HC579 (peptide)
# chain: CARYISWCLWAGNASASA
# B25: HC2259 (peptide)
# chain: CAEVVTSTWPAGNASASA
# B26: FS-86 (peptide)
# chain: CARPQPQRRAAGNASASA
# B27: FS-347 (peptide)
# chain: CALAQRQRRIAGNASASA
# B28: FS-1253 (peptide)
# chain: CAQRQRQRRAAGNASASA
# Molecular target: furin, P09958
# Test: furin cleavage Z-score vs untreated control; higher = more cleavage, active = 3.5 or more, inactive = 1 or less, 8 variable residues between constant flanks
# In short: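 To give the cleavage Z-score, log read counts were set against furin-free reactions, lowess-adjusted and scaled by median absolute deviation. These counts came from PCR adapter-tagged, sequenced DNA released when purified furin cut 8-mer peptides fused to a cDNA oligonucleotide and held on magnetic beads by their N-terminus. Digests were 0.01 ml, 1:10 enzyme:substrate, in 50 mM HEPES pH 7.5 with CaCl2 and NaCl, for 7.5, 15 or 30 min.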
# Chain of furin, P09958 (P09958 whole entry): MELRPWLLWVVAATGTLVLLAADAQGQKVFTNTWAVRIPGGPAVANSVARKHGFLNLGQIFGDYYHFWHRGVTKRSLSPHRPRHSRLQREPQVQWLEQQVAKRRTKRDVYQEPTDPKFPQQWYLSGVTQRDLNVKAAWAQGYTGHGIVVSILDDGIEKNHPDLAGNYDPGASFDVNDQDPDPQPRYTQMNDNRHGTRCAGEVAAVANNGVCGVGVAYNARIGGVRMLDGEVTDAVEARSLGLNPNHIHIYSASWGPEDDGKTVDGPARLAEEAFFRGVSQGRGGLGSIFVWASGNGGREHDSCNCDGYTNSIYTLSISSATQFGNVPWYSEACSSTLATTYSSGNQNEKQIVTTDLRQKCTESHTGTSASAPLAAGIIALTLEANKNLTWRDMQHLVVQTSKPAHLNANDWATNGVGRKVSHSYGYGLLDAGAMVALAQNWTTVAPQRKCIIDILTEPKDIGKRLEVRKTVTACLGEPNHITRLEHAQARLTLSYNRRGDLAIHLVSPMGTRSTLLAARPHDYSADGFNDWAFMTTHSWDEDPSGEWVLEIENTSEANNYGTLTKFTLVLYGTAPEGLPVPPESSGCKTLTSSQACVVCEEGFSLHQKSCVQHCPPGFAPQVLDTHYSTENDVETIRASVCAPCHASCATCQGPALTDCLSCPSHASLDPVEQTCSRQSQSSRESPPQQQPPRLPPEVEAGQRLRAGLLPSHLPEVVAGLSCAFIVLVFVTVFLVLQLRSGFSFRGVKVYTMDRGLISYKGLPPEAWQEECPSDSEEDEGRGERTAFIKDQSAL
Sequence,furin cleavage Z-score (7.5 min),furin cleavage Z-score (15 min),furin cleavage Z-score (30 min)
B1,-0.889 (inactive),-1.2 (inactive),0.412 (inactive)
B2,1.32,-2.05 (inactive),-3.25 (inactive)
B3,-0.181 (inactive),1.58,-0.616 (inactive)
B4,0.69 (inactive),0.244 (inactive),-0.458 (inactive)
B5,-1.42 (inactive),-2.18 (inactive),-0.348 (inactive)
B6,7.55 (active),6.15 (active),7.23 (active)
B7,13.8 (active),13.3 (active),10.1 (active)
B8,4.69 (active),3.33,3.8 (active)
B9,7.42 (active),7.73 (active),6.07 (active)
B10,-0.89 (inactive),0.845 (inactive),-0.916 (inactive)
B11,7.77 (active),6.99 (active),6.1 (active)
B12,-1.05 (inactive),0.557 (inactive),-1.83 (inactive)
B13,10 (active),8.78 (active),6.07 (active)
B14,3.83 (active),4.93 (active),3.79 (active)
B15,-1.54 (inactive),-0.427 (inactive),-0.259 (inactive)
B16,8.91 (active),10.2 (active),7.25 (active)
B17,0.2 (inactive),0.191 (inactive),2.93
B18,-0.463 (inactive),0.374 (inactive),-0.00259 (inactive)
B19,0.41 (inactive),-0.51 (inactive),-0.191 (inactive)
B20,0.796 (inactive),0.438 (inactive),-0.848 (inactive)
B21,0.673 (inactive),0.436 (inactive),1.54
B22,0.172 (inactive),0.594 (inactive),2.91
B23,-0.41 (inactive),0.152 (inactive),0.215 (inactive)
B24,-0.0545 (inactive),0.138 (inactive),0.846 (inactive)
B25,-1.41 (inactive),-0.126 (inactive),0.24 (inactive)
B26,2.58,5.58 (active),5.07 (active)
B27,0.264 (inactive),-0.423 (inactive),0.578 (inactive)
B28,8.09 (active),6.53 (active),6.09 (active)
